# CtBP-E1A blk – qHTS Assay for Inhibitors of the CtBP/E1A Interaction. 340,000 tested, 0.49% active. activity change, % (no concentration beside the values). AlphaScreen GST-E1A/His-CtBP binding, 1536-well; active compounds read low; in the data active = activity change below about -65%; inconclusive = mostly about -30% to -63%; note: % is set by controls: 0 for no effect and ±100 for the full control effect
#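 AlphaScreen with 125 nM GST-E1A and 125 nM His-CtBP (5X stocks) in Tris pH 8.0, 300 mM NaCl, BSA, Tween 20, TCEP. Compounds preincubated 2 h at 37 deg C, then glutathione donor/nickel acceptor beads added for 1 h at 37 deg C in dark.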
# JMJD2A Tudor – qHTS Assay for Inhibitors of JMJD2A-Tudor Domain; Potency, µM (series often up to 114 µM), for the others: at the highest dose activity change, negative = inhibition, most hits filed as inhibitors; 390,000 tested, 4.4% active; Lysine-specific demethylase 4A (Homo sapiens), O75164; AlphaScreen JMJD2A-Tudor / H3K4me3 peptide binding; AID 504339, 2011; note: potency is the fitted concentration of half-maximal effect; % is set by controls: 0 for no effect and ±100 for the full control effect; nearly all actives have a fitted effect of over 50% in size
# Six1-Eya2 blk – qHTS Assay for Inhibitors of the Six1/Eya2 Interaction. AID 651725, 2012. 360,000 tested, 0.56% active. Homeobox protein SIX1 (Homo sapiens) + Protein phosphatase EYA2 (Homo sapiens), …. AlphaScreen GST-Six1/His-Eya2 binding, biochemical; active compounds read low. activity change, % (no concentration beside the values); in the data active = activity change below about -65%; inconclusive = mostly about -30% to -63%; note: % is set by controls: 0 for no effect and ±100 for the full control effect
#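 Homogeneous AlphaScreen proximity assay pairing GST-Six1 with His-tagged Eya2 (added as 5X mix: 250 nM and 500 nM) in 50 mM Tris pH 8.0, 300 mM NaCl, 1 mM TCEP. Glutathione donor and nickel acceptor beads; 1 h, 37 °C, dark.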
# HP1b chromo inh – HTS for Inhibitors of HP1-beta Chromodomain Interactions with Methylated Histone Tails; Chromobox protein homolog 1 (Homo sapiens), P83916; AlphaScreen HP1-beta / biotin-H3K9me3 peptide binding; Potency, µM (top dose mostly 114 µM), for the others: at the highest dose activity change, negative = inhibition, hits mostly inhibitors; 390,000 tested, 0.56% active; AID 540317, 2011; note: potency is the fitted concentration of half-maximal effect; nearly all actives have a fitted effect of over 70% in size
# Target sequence (P83916 whole entry, looked up): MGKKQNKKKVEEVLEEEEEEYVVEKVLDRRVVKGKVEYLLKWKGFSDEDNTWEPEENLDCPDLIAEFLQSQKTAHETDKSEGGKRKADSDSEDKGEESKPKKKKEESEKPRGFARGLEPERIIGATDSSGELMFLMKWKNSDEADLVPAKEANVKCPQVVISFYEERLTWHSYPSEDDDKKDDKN
#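 Compound inhibition of the preformed complex between 50 nM HP1-beta and 50 nM biotinylated H3K9me3 peptide was read by AlphaScreen. Buffer was PBS pH 7.4 with 0.01% Tween-20. Incubations ran 30 min at room temperature, with 10 ug/mL donor/acceptor beads.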
# G9a block – qHTS Assay for Inhibitors of Histone Lysine Methyltransferase G9a; Histone-lysine N-methyltransferase EHMT2 (Homo sapiens), Q96KQ7; G9a H3K9 monomethylation, AlphaScreen, 2 h; Potency, µM (titrated, usually from 102 µM), for the others: at the highest dose activity, negative = inhibition, actives largely listed as inhibitors; 350,000 tested, 8.8% active; note: potency is the fitted concentration of half-maximal effect; % is set by controls: 0 for no effect and ±100 for the full control effect; nearly all actives have a fitted effect of over 75% in size
# Target sequence (Q96KQ7 913-1193 limits assumed): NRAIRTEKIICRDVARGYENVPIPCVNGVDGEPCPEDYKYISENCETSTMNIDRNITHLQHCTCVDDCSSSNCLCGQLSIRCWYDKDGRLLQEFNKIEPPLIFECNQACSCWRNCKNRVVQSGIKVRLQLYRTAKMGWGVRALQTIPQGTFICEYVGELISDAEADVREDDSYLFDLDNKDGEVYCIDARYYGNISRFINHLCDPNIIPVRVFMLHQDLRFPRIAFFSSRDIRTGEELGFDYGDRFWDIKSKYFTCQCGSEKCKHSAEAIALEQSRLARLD
#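 Signal arises when biotinylated H3K9 peptide, once monomethylated, bridges streptavidin donor and antibody-captured acceptor beads. Enzyme at 20 nM was preincubated 15 min with test compounds; peptide 500 nM and SAM 20 uM then reacted for 2 h.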
# BAZ2B inh – qHTS Assay for Inhibitors of BAZ2B | AID 504333, 2011 | Potency, µM (titrated, usually from 114 µM), without a hit: at the top dose activity change, negative = inhibition, hits mostly inhibitors | 360,000 tested, 4.4% active | AlphaScreen BAZ2B-H3K14Ac peptide displacement; note: potency is the fitted concentration of half-maximal effect; % is set by controls: 0 for no effect and ±100 for the full control effect; nearly all actives have a fitted effect of over 60% in size
#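 Inhibition is scored as reduced AlphaScreen emission. The BAZ2B/b-H3(5-23)K14Ac complex (50 nM each) in PBS pH 7.4, 0.01% Tween-20 meets compound (up to 110 uM) for 30 min at RT before bead addition.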
# Active calls of the source: *; u = inconclusive; x = no result shown; [ ] = remark or other dose. This is a sample that favours compounds with a hit; in the whole collection about 10% have one here. Unless noted, calls come from the whole dose curve; as a rule, active = well fitted inhibition curve with a large enough effect; inconclusive = small, poorly fitted or top-dose-only effect; inactive = no such curve, though single readings can be large or run the other way.
SMILES,CtBP-E1A blk,JMJD2A Tudor,Six1-Eya2 blk,HP1b chromo inh,G9a block,BAZ2B inh
Nc1nc(SCC(=O)C23CC4CC(CC(C4)C2)C3)n[nH]1,2,-17%,-3,31%,35µM*,1%
CCn1c(/C(C#N)=N/O)nc2ccccc21,0,u,-7,6%,-11%[59 µM],u
COc1ccc(Cl)cc1NC(=O)Cn1cnc2sc(C)c(S(=O)(=O)N3CCN(c4ccccc4OC)CC3)c2c1=O,x,-15%,x,8%,-8%[59 µM],-1%
CN1CCN(C2=Cc3ccccc3Sc3cc(F)c(F)cc32)CC1,-20,u,-24,u,u,45µM*
Cc1cccc(NC(=O)CSc2nc3ccccc3c3nc(CCn4cncc4C)nn23)c1,x,u,x,28%,u,-34%
C=CCn1cnc2c(nnn2-c2ccc(C)c(C)c2)c1=O,4,-11%,3,16%,-24%,x
CCOC(=O)Cc1csc(SCC(=O)Nc2nccs2)n1,-4,-10%,-5,22%,50µM*,7%
O=C(CCN1CCN(c2ccccc2)CC1)c1ccc(Cl)cc1,-11,-22%,-11,33%,28µM*,-27%
CCOc1cc(C2Nc3ccccc3-c3nnc(SCc4ccccc4)nc3O2)ccc1OC (centres undefined),x,-23%,x,1%,-44%[59 µM],-13%
CCN1CC(CN(C)Cc2nc(-c3ccc(C(F)(F)F)cc3)oc2C)CC1=O (centres undefined),-1,-16%,1,25%,x,5%
CCc1cccc(NC(=O)CSc2ncc3c(n2)-c2ccccc2N(Cc2ccccc2C)S3(=O)=O)c1,x,-5%,x,39%,17%[59 µM],23%
CCOc1cc(CNCc2ccc3c(c2)OCO3)ccc1OC,5,-11%,-4,46%,9%[59 µM],-26%
Cc1ccc(Nc2nnc(SCc3cc(=O)n4cc(C)ccc4n3)s2)cc1,-67*,-4%,-23,37%,15%[59 µM],-5%
CCOc1ccc2c(c1)C(C)=CC(C)(C)N2S(=O)(=O)c1ccc(F)cc1,13,10%,-1,52%,-11%,-2%
CCOC(=O)C1CCCN(c2c(NCCCN(C)c3ccccc3)c(=O)c2=O)C1 (centres undefined),0,-13%,-2,34%,56µM*,0%
CC(C)N1CCc2c(sc(NC(=O)CCc3ccccc3)c2C(N)=O)C1,4,-12%,-2,52%,45µM*,u
Cc1ccccc1N1CCN(C(=S)c2ccc(-c3cccc([N+](=O)[O-])c3)o2)CC1,x,u,-17,-24%,13µM*,x
[O-]c1c[n+](-c2ccccc2)no1,x,-18%,6,57%,5µM*,-2%
Cc1c(NC(=O)c2cc(-c3cccs3)nc3ccccc23)c(=O)n(-c2ccccc2)n1C,-19,-23%,-7,8%,30%[59 µM],-32%
CCc1noc(C)c1C(=O)Nc1ccccc1C(C)(C)C,9,-9%,3,16%,-23%,-34%
C/C(=N\NC(=S)NCCc1ccccc1)c1cccc(Br)c1,-28,-22%,u,-14%,-37%,40µM*
N#Cc1c(-c2ccc(Cl)cc2)cc(-c2ccccc2)nc1SCC(=O)O,x,-26%,-2,46%,u,56µM*
CCOc1ccccc1NC(=O)CSc1nccn1-c1ccccc1,1,-33%,-4,-21%,u,50µM*
